Hits are enriched below; roughly 2.4% of the tested compounds scored in any of these assays.
Cruzain noTriton = cruzain (T. cruzi) inhibition without detergent. AID 1476. purified cruzain, Z-FR-AMC fluorescence, no detergent. P25779. 2.3% of 200,000 active. Potency, µM, for the others: max response, negative = inhibition, usual class: inhibitors;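 note: plate controls were enzyme without inhibitor for no effect and buffer without enzyme for full effect; nearly all actives have a fitted effect of over 40% in size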
Target sequence (P25779 123-467 limits assumed): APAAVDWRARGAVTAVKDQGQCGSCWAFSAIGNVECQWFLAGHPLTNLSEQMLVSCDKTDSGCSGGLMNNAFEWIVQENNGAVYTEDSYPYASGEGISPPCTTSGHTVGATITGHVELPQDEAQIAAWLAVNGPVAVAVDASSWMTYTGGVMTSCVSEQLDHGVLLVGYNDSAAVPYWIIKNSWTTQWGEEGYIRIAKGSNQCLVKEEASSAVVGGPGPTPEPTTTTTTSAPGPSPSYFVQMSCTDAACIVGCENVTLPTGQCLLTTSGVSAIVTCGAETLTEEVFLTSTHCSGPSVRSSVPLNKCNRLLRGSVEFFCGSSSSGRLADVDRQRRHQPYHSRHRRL
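Detergent-free condition (0.00005% Triton X-100) in acetate buffer pH 5.5 with DTT. 1.5 nM enzyme and compound were pre-mixed 15 min, then 2 uM Z-FR-AMC substrate added; reaction progress from fluorescence change between first and third reads (60 s).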
Cruzain Triton = blocks cruzain activity in presence of Triton detergent. Potency, µM, inactives show max response, negative = inhibition, hits mostly inhibitors. 0.43% of 200,000 active. purified cruzain, Z-FR-AMC fluorescence, 0.01% Triton. AID 1478;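 note: plate controls were neutral wells for no effect and buffer without enzyme for full effect; nearly all actives have a fitted effect of over 40% in size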
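Detergent-containing arm of a paired screen for aggregation-based inhibition: 0.01% Triton X-100 present. Cruzain at 1.5 nM cleaved 2 uM Z-FR-AMC at pH 5.5 with 5 mM DTT; AMC fluorescence gain over 60 s measured activity.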
The depositor's hits bear a star. Calls come from the whole dose curve; as a rule, active = well fitted curve in the direction sought with a large enough effect; inconclusive = small, poorly fitted or top-dose-only effect, or another doubt; inactive = no such curve, though single readings can be large; an effect the other way counts as inactive or inconclusive. Potency is the fitted concentration of half-maximal effect.

`COC(=O)COc1cccc(-n2cnnn2)c1` gave Cruzain noTriton 7.5% and Cruzain Triton 1.5%.
`CN1C(=O)c2ccccc2Sc2ccc(NC(=O)c3ccc(C#N)cc3)cc21` gave Cruzain noTriton 0.0% and Cruzain Triton -3.0%.
`Cc1cc(C)cc(N=Cc2[nH]c3ccc(Br)c(Cl)c3c2O)c1` gave Cruzain noTriton 3.98µM* and Cruzain Triton -0.8%.
`O=C1S/C(=C\c2ccccc2)C(=O)N1CC(O)Cn1c2ccccc2c2ccccc21` (stereo not given) gave Cruzain noTriton 31.6µM* and Cruzain Triton -3.8%.
`Cc1ccc(C)c(CN2C(=O)c3ccccc3S(=O)(=O)c3ccc(C(=O)N4CCOCC4)cc32)c1` gave Cruzain noTriton inconclusive and Cruzain Triton -0.4%.
Cc1ccc(NC(=O)C(C)Sc2nc(=O)cc(N)n2-c2cccc(C)c2)cc1 (stereo not given) was read as Cruzain noTriton -8.9% and Cruzain Triton -18.0%.
For Cc1nn(-c2ccc([N+](=O)[O-])cc2)c2c1C(c1cccc(Br)c1)N1C(=N2)C(=O)Nc2ccccc21 (stereo not given) the results were Cruzain noTriton 3.98µM* and Cruzain Triton -2.9%.
`COc1ccc(CNC(=O)c2ccc3c(c2)N(Cc2ccccc2F)C(=O)c2ccccc2S3(=O)=O)cc1` gave Cruzain noTriton 25.1µM* and Cruzain Triton -1.5%.
Screening CCn1c2ccc(C)cc2c2nnc(NN)nc21 returned Cruzain noTriton -23.8% and Cruzain Triton -17.3%.
COc1cc(OC)c(OC)cc1/C=C/c1nc2cc3ccccc3cc2c(=O)n1-c1ccc(F)cc1F was read as Cruzain noTriton 2.5% and Cruzain Triton 0.4%.
`C/C=C/C=C/C=O` gave Cruzain noTriton -0.1% and Cruzain Triton -1.0%.
For COc1ccc(CNC(=O)Cn2c(=O)n3nc(-c4ccc(OC)cc4)nc3c3ccccc32)cc1 the results were Cruzain noTriton -7.3% and Cruzain Triton -0.2%.
For COc1cccc([C@@H]2Oc3ccc(OC)cc3C(=O)[C@H]2OC(=O)N[C@H]2CCCc3ccccc32)c1 the results were Cruzain noTriton -5.7% and Cruzain Triton -0.6%.
Cc1cc(NC(=O)CSc2nc3ccccc3s2)no1 was read as Cruzain noTriton 31.6µM* and Cruzain Triton 1.0%.
Screening Cc1cc(NC(=O)CSc2ncc(C(=O)Nc3ccc(C)c(C)c3)c(=O)n2C)no1 returned Cruzain noTriton 7.2% and Cruzain Triton 0.8%.
Screening CC(C)(C)OC(=O)N[C@@H](Cc1c[nH]c2ccccc12)c1nnc(SCC(N)=O)o1 returned Cruzain noTriton 12.9% and Cruzain Triton 3.3%.
Screening COC(=O)c1ccccc1NC(=O)c1nc(-c2ccc(C)cc2)n2c1CCCCC2 returned Cruzain noTriton 11.6% and Cruzain Triton -1.5%.
For CCOC(=O)C1CCN(c2c(C(=O)c3ccc(OC)cc3)cnc3ccccc23)CC1 the results were Cruzain noTriton 31.9% and Cruzain Triton 1.1%.
For Cc1ccc(-c2nc3n(n2)C(=O)CC(c2ccc(Cl)cc2)S3)cc1 (stereo not given) the results were Cruzain noTriton -8.8% and Cruzain Triton -3.9%.
CCCCN(C)CCCNC(=O)Cn1ncc2c3ccccc3n(Cc3cccc(Cl)c3)c2c1=O was read as Cruzain noTriton -5.2% and Cruzain Triton -9.3%.
For Cc1cccc(NC(=O)COC(=O)CNC(=O)C2CCCCC2)c1 the results were Cruzain noTriton 7.94µM* and Cruzain Triton 7.08µM*.
CC1=C(c2ccc(C)cc2)S(=O)(=O)N(Cc2ccc(C(=O)Nc3ccc(C)c(F)c3)cc2)C1=O was read as Cruzain noTriton 20µM* and Cruzain Triton -2.0%.
`O=C(Nc1ccc(Cn2cccn2)cc1)c1ccc(COc2ccc(Br)cc2)cc1` gave Cruzain noTriton 12.6µM* and Cruzain Triton 2.4%.
Cc1ccc2[nH]c3c(c2c1)CCC3=O was read as Cruzain noTriton 11.6% and Cruzain Triton 15.0%.
For Cc1c(-c2nc(-c3ccc4c(c3)OCO4)no2)nnn1-c1cccc(C(F)(F)F)c1 the results were Cruzain noTriton -16.2% and Cruzain Triton 4.2%.
COCC1=Cc2cc3c(cc2C(C(C(=O)OC)C(=O)OC)N1C(=O)OC)OCO3 (stereo not given) was read as Cruzain noTriton -4.1% and Cruzain Triton 1.1%.
For COC(=O)c1cnc(NCc2ccc(F)cc2)c2ccccc12 the results were Cruzain noTriton 0.1% and Cruzain Triton -11.4%.
Screening CCOC(=O)c1c(NC(=O)/C=C/c2ccc(OCC)cc2)sc2c1CCCC2 returned Cruzain noTriton -14.4% and Cruzain Triton -1.5%.
`CC(C)(C)C(=O)Oc1cc(N)n(S(=O)(=O)c2ccc(F)cc2)n1` gave Cruzain noTriton 2.2% and Cruzain Triton -2.9%.
Screening Cc1cccc(CS(=O)(=O)Cc2ccc(C(=O)NC(C)c3ccccc3)o2)c1 (stereo not given) returned Cruzain noTriton 13.4% and Cruzain Triton 0.0%.

Screens (PubChem)
